# Source: PubChem (Sanford-Burnham Center for Chemical Genomics)
# Artemis endo inh: Artemis (human) endonuclease inhibition | Q96SD1 | 30,000 tested, 0.78% active | inhibition, % at 10 µM | recombinant Artemis, quenched FAM hairpin cleavage fluorescence;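 active = at 10 µM dose, at least 30% inhibition, measured as corrected fluorescence normalized to stimulator and neutral control wells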
# A number is an active result; – = inactive. This excerpt belongs to a sample that is enriched for hits.
SMILES,Artemis endo inh
CN(C)CCOC(=O)c1cn(Cc2ccccc2)c2ccccc12,–
Cc1cc(NC(=O)COC(=O)c2c(C)nn(Cc3ccccc3Cl)c2C)no1,88.5
CCOC(=O)C(NC(C)=O)C(OC(C)=O)c1cccc(N(CCCl)CCCl)c1 (stereo unspecified),–
O=C(COC(=O)Cc1ccccc1)Nc1ncc(Cl)cc1Cl,–
COc1ccc2nc(/N=C/c3c(O)n(-c4cccc(Cl)c4)c(=O)[nH]c3=O)sc2c1,–
